PubChem BioAssay AID493076 (National Center for Advancing Translational Sciences (NCATS), 2011)
The other results are listed elsewhere or left out. Results filed as inconclusive are left out. Active and inactive are the calls of the source. Calls follow the shape of the dose curve; as a rule, active = well fitted curve in the direction sought with a large enough effect; inconclusive = small, poorly fitted or top-dose-only effect, or effect the other way, or another doubt; inactive = no such curve, though single readings can be large or run the other way.

target: Thyrotropin-releasing hormone receptor (Homo sapiens) (UniProt P34981); test: qHTS for Small Molecule Agonists and Allosteric Enhancers of Human TRH Receptor: Confirmation Screen for Enhancers; settings: TRH receptor cell assay, enhancer confirmation qHTS; series mostly up to 46.1 µM
Sequence (P34981 whole entry, looked up): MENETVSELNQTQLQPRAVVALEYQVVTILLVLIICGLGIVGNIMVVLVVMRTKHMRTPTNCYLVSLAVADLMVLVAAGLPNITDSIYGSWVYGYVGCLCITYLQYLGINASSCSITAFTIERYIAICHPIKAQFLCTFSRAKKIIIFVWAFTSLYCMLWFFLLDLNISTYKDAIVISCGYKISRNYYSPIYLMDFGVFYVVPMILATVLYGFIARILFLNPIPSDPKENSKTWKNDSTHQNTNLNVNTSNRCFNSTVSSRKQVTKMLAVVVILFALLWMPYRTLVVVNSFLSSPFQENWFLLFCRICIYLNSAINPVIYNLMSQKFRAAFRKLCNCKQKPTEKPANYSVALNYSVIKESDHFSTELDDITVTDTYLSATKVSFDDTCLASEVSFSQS
From the text: NIH Chemical Genomics Center [NCGC]
NIH Molecular Libraries Probe Centers Network [MLPCN]
Assay Submitter (PI): Marvin Gershengorn
This project aims to identify small drug-like molecules that activate (agonists) the thyrotropin releasing hormone (TRH) receptor (TRHR) or enhance its TRH-stimulated activity (allosteric enhancers). TRHR, a drug-accessible cell surface receptor expressed in specific brain regions, and its ligand TRH have been implicated in several central nervous system disorders, including depression and anxiety. Small molecule TRHR agonists or allosteric enhancers that are metabolically stable and able to cross the blood-brain barrier might serve as probes to elucidate the roles of brain TRH receptors in animal models, and might be valuable as lead compounds for the development of drugs to treat patients with central nervous system disorders.
Upon TRHR-Gq activation in TRHR cells, intracellular calcium is released from stores in the endoplasmic reticulum. […] This primary screen measures compound-induced enhancement of an EC20 stimulation of the receptor by its native ligand.
For the HTS assay freshly prepared cells are plated at a density of 2000/well in 3 ul of complete DMEM medium containing 10% serum in 1536-well plates and cultured over night at 37 C in a humidified incubator with 5% CO2. The next day, 2 ul of a no wash calcium dye (ABD Bioquest) was added to the cells and plates were incubated at room temperature for 1 hour. For the assay, assay plates were loaded into the FDSS kinetic plate reader. A 10 cycle (1 second/cycle) baseline measurement is taken and then the FDSS online 1536 pintool delivers 23 nl of compound library (as well as TRH controls) to the plate. The plate is measured for kinetically at 1 cycle/sec for 180 seconds and is considered to be the agonist portion of the assay (eg, compounds which activate a positive calcium response during this portion are flagged as potential agonists). Following the 180 second read, 1 ul of either an EC20 (positive modulation assay) is delivered by an onboard pipette head. Measurements are taken kinetically for an additional 180 seconds.
TRHR FDSS Screening Protocol
1. Reagent, 3 uL 2000 cells/well 1536 TC treated Black plate in media containing 10% FCS
2. Time, 18 hours, 33.5C 5% CO2 (cells grown at 37C)
3. Reagent, 2 uL ABD fluo-8 Ca dye
4. Time, 30 min-1.5hrs hours, Room temp (6 plates/batch)
5. Detector, EX 480/EM 530C, FDSS 10 cycles baseline (1sec/cycle)
6. Compound, 23 nL of stock solution from library
7. Detector, EX 480/EM 530C, FDSS 230 cycles (1sec/cycle) Agonist mode
8. Compound, 1 ul EC20 of TRH made up in HEPES HBSS, 10 nM final
9. Detector, EX 480/EM 530C, FDSS 100 cycles (1sec/cycle) Potentiator mode

outcome, inactive:
CC(C)c1nnc(NC(=O)CCC(=O)N2CCN(c3cccc(Cl)c3)CC2)s1, COC(=O)c1cc(N2CCNCC2)nc2ccccc12, Cc1nn(Cc2ccccc2)c(C)c1C(=O)N1CCN(CC(=O)Nc2ccccc2Cl)CC1
